Most compounds without a hit are left out; they make up all but 19% or so of the library.
TDP1 cell CPT – qHTS for Inhibitors of human tyrosyl-DNA phosphodiesterase 1 (TDP1): qHTS in cells in presence of CPT; chicken DT40 Tdp1-/-;hTDP1 cells + 20 nM CPT, ATP luminescence, 48 h; Potency, µM (doses to about 46.2 µM), for inactives: at the highest dose activity change, negative = growth inhibition, most hits filed as inhibitors; 12% of 420,000 active; also: potency is read from the fitted curve at half-maximal effect; nearly all actives have a fitted effect of over 55% in size
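Cell growth measured by CellTiter-Glo luminescence after a minimum 48 h, 37 C compound exposure with 20 nM CPT in Tdp1-knockout DT40 cells stably expressing hTDP1, seeded 400/well; qHTS titration format.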
DT40 TDP1 no CPT – qHTS for Inhibitors of human tyrosyl-DNA phosphodiesterase 1 (TDP1): qHTS in cells in absence of CPT; 15% of 420,000 active; DT40 Tdp1-/- hTDP1 cells, no CPT, ATP luminescence, 48 h; Potency, µM (highest dose often 46.2 µM), for the others: at the highest dose activity change, negative = growth inhibition, most hits filed as inhibitors; also: potency is read from the fitted curve at half-maximal effect; nearly all actives have a fitted effect of over 55% in size
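Chicken DT40 Tdp1-/- cells complemented with human TDP1, screened without camptothecin (DMSO vehicle only), 400 cells/well. Compounds pin-transferred, cells incubated at 37 °C for at least 48 hr. Growth read as ATP-dependent luminescence (CellTiter-Glo, 30 min at RT).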
HT1080 IDH1KD tx – qHTS for induction of synthetic lethality in tumor cells producing 2HG: qHTS for the HT-1080-IDH1KD cell line | HT-1080 IDH1 knockdown viability, ATP luminescence, 48 h | Potency, µM (highest dose often 46.1 µM), inactives show at the top dose activity, negative = toxicity, usual class: cytotoxic | 2% of 360,000 active | AID 686971, 2013;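 also: potency is read from the fitted curve at half-maximal effect; 0% = DMSO wells and -100% = cell-free medium wells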
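Viability of IDH1-knockdown HT-1080 fibrosarcoma cells was assessed by CellTiter-Glo after 48 h at 37 °C with titrated compound; concentration-effect curves were classified by fit quality and response size.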
IL-1B inflam inh – qHTS for Inhibitors of Inflammasome Signaling: IL-1-beta AlphaLISA Primary Screen; THP-1 LPS/ATP IL-1B secretion, AlphaLISA, 16 h; active compounds read low; activity change, % at 57.5 µM; 4.7% of 360,000 active; AID 743279, 2014; in the data active = activity change below about -50%; inconclusive = mostly about -30% to -49%
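THP-1 cells pretreated 1 hr with compounds (up to 57.5 uM final), then stimulated with LPS (250 ng/mL final) plus ATP (1.25 mM final); secreted IL-1B measured by AlphaLISA after 16 hr, decreased signal indicating inhibition.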
HT1080NT lethal – qHTS for induction of synthetic lethality in tumor cells producing 2HG: qHTS for the HT-1080-NT fibrosarcoma cell line; HT-1080-NT fibrosarcoma viability, CellTiter-Glo ATP luminescence, 48 h; Potency, µM (highest dose often 46.1 µM), for the others: at the top dose activity, negative = less viability, most hits filed as cytotoxic; 1.6% of 360,000 active;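 also: NT is the 2HG producing partner of a matched IDH1 knockdown line; potency is read from the fitted curve at half-maximal effect; 0% = DMSO-treated cells and -100% = media-only wells without cells; nearly all actives have a fitted effect of over 55% in size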
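HT-1080-NT; 750 cells/well; 5% FBS RPMI; 48 h compound, 37 degrees C; CellTiter-Glo luminescence; curve fitting and curve-class assignment.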
* marks the source's active call; other numbers are inactive results; ? = inconclusive; nt = not tested or not shown; [ ] = another dose, or the depositor's remark. Unless noted, calls follow the shape of the dose curve; as a rule, active = well fitted curve in the direction sought with a large enough effect; inconclusive = small, poorly fitted or top-dose-only effect, or another doubt; inactive = no such curve, though single readings can be large; an effect the other way counts as inactive or inconclusive. Unless noted, % is scaled to controls: 0 for no effect and ±100 for the full control effect.

SMILES	TDP1 cell CPT	DT40 TDP1 no CPT	HT1080 IDH1KD tx	IL-1B inflam inh	HT1080NT lethal
CCN1C(=O)[C@@H]2[C@@H](c3ccc(-c4ccc(Cl)c(Cl)c4)cc3)N3CCC[C@@]3(C(=O)OC)[C@@H]2C1=O	8.2µM*	7.3µM*	-15%	?	-14%
CC(NC(=O)CN1C(=O)NC(Cc2ccccc2)(Cc2ccccc2)C1=O)C12CC3CC(CC(C3)C1)C2 (stereo unspecified)	?	?	?	-10	21µM*
COC(=O)c1ccc2c(=O)n(CCCCCC(=O)NCCNC(C)=O)c(=O)[nH]c2c1	?	-4%	-2%	-2	1%
CC1CC(C)CN(S(=O)(=O)c2ccc(C(=O)N3CCN(c4ccccc4)CC3)cc2)C1 (stereo unspecified)	?	?	?	-66*	-11%
C=CCN(c1ccccc1OC)S(=O)(=O)c1cccc(C(=O)NCC(c2ccc(OC)cc2)N2CCCC2)c1 (stereo unspecified)	3.7µM*	7.3µM*	-13%	?	-10%
CC1=C(C(=O)OC2CCCCC2)C(c2ccc(N(C)C)cc2)NC(=O)N1 (stereo unspecified)	?	?	-5%	?	4%
O=C(c1ccco1)N1CCN(C2CC(=O)N(c3ccc(F)c(Cl)c3)C2=O)CC1 (stereo unspecified)	-16%	?	2%	-5	3%
Cc1ccc(-n2c(-c3ccc(Br)cc3)n[nH]c2=S)c(C)c1	-23%	?	3%	12	3%
CN1CCN(c2ccccc2NC(=O)c2cc3ccccc3o2)CC1	?	?	-21%	?	?
O=C(N/N=C\c1ccc(COc2ccc([N+](=O)[O-])cc2)o1)c1ccc(Cl)cc1	?	?	-26%	-60*	-15%
COc1cc(C(O)c2nc(-c3ccc(F)cc3OC)cs2)ccc1F (stereo unspecified)	?	?	?	-3	?
Cc1c(N=C/C=C2\N(C)c3ccccc3C2(C)C)c(=O)n(-c2ccccc2)n1C	?	?	-28%	-5	0%
COc1ccc(S(=O)(=O)NCC(c2ccco2)N2CCN(c3ccccc3F)CC2)cc1C (stereo unspecified)	21µM*	18µM*	nt	nt	nt
COc1ccccc1N1C(C)=CC(=C(C#N)c2nc3ccccc3s2)C=C1C	8.2µM*	13µM*	-12%	18	-13%
COc1ccccc1NC(=O)C1=C(C)Nc2nc(-c3ccco3)nn2C1c1ccccc1F (stereo unspecified)	16µM*	?	nt	nt	nt
O=C(COc1ccc(C(=O)c2ccc(F)cc2)cc1)NCc1ccc(F)cc1	3.3µM*	4.6µM*	?	6	?
CC1(c2nnnn2C2CCCC2)CCC(=O)N1c1ccc2c(c1)OCCO2 (stereo unspecified)	1%	-13%	21%	-12	12%
O=C(C1CCC1)N1CCc2cc(S(=O)(=O)Nc3ccc4c(c3)OCO4)ccc21	11µM*	14µM*	16µM*	?	-16%
CC1=C(C(=O)N(C)C)CC(CC(=O)NCc2cccs2)C(=O)N1CCCN1CCCC1=O (stereo unspecified)	-1%	-6%	11%	-2	11%
Cn1c(=O)oc2cc(S(=O)(=O)NCc3ccc(F)cc3)ccc21	-17%	-2%	4%	6	1%
CC(=O)Nc1cccc(C(=O)Nc2cc(C(F)(F)F)ccc2-n2cncn2)c1	?	?	6%	-21	1%
Cc1cc(=O)oc2cc(OCC(=O)c3ccc4c(c3)NC(=O)CO4)ccc12	0%	-26%	34%	-11	15%
CNS(=O)(=O)c1cccc(C(=O)OCc2cc(=O)oc3c(C)c(O)ccc23)c1	?	18µM*	-17%	5	?
Cc1ccc(CNC(=O)CNC(=O)c2ccc(C(C)(C)C)cc2)n1C	?	?	10%	19	-2%[9.24 µM]
CN[C@@H](CO)C(=O)NC[C@H]1O[C@@H](n2cnc3c(=O)[nH]c(N)nc32)[C@H](O)[C@@H]1O	0%	6%	15%	19	14%
SMILES	TDP1 cell CPT	DT40 TDP1 no CPT	HT1080 IDH1KD tx	IL-1B inflam inh	HT1080NT lethal
COC(=O)N/N=C/c1cc(Cl)c(OCc2ccc(F)cc2)c(OC)c1	-14%	?	?	9	-26%
C/C(=N\NC(=S)NCCc1ccccc1)c1ccc(C#N)cc1	?	13µM*	7.1µM*	3	6.3µM*
O=C(NC1CC1)c1sc2ccccc2c1Cl	-7%	-22%	15%	?	6%
CCN(CC)CCCCNc1ncc2cc(-c3cc(OC)cc(OC)c3)c(NC(=O)NC(C)(C)C)nc2n1	?	?	9.2µM*	0	16µM*
COc1ccc(-c2nc3ccccc3o2)cc1NC(=O)COc1c(C)cc(Cl)cc1Cl	2.9µM*	5.2µM*	nt	nt	nt
CCCOC(=O)c1ccc(Oc2cn[nH]c2-c2ccc(O)cc2O)cc1	?	?	-4%	18	18µM*
Cc1ccccc1C(=O)NCc1ccc2c(c1)CCN2C(=O)c1ccc(F)cc1	-19%	-25%	nt	nt	nt
CCOc1ccc(NS(=O)(=O)c2cc3c(cc2C)N(C)CCO3)cc1	21µM*	21µM*	-14%	52	-13%
C/C(=N\NC(=O)c1cc(-c2ccncc2)nc2ccccc12)c1ccc(N2CCOCC2)cc1	?	?	10µM*	12	21µM*
COc1ccc2c(c1)CCCN2C(N)=O	-4%	-3%	12%	-10	2%
Cc1ccc2c(c1)N(CC(=O)NCc1ccccc1Br)C(=O)c1cccnc1O2	?	-26%	nt	nt	nt
